Test [1] is described as follows: anti-His antibody binders, primary screen, artefact control for SMM control protein annotation, biochemical, small-molecule microarray, 635 nm fluorescence (AID 1128).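 Also: score merges feature fluorescence with signal-to-noise for each printed compound spot.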 Conditions: anti-His Alexa647 antibody binding, higher = more signal.
Test [2] deals with Human papillomavirus type 1a E7 protein (residues 1-88). The experiment in a line: HPV1a E7 small-molecule binders, primary screen, biochemical, small-molecule microarray, residues 1-88, 635 nm (AID 1129). Conditions: small-molecule microarray binding, fluorescence 635 nm; higher = more signal.
In test [3] the target is Focal adhesion kinase 1 (Homo sapiens) (UniProt Q05397). The experiment in a line: small-molecule microarray binders of FAK, primary screen, biochemical, 635/667 nm fluorescence, BSA, DTT (AID 1130).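 Also: composite of spot emission at 667 nm and signal to noise over triplicate slides.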 Conditions: PTK2 binding, 635 nm fluorescence, higher = more signal.
Test [4] relates to Fibrinogen (Alexa647-labelled). The experiment in a line: fibrinogen binders on compound microarrays, profiling panel, artefact control for SMM control-protein annotation, biochemical, small-molecule microarray, 635/667 nm fluorescence (AID 1131).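 Also: z-score merges 667 nm fluorescence with per-spot signal-to-noise over triplicate slides.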 Conditions: fibrinogen-A647 binding fluorescence, higher = more signal.
For test [5], the target named is Follistatin (Homo sapiens) (UniProt P19883). Put plainly: follistatin binders on small-molecule microarrays, primary screen, biochemical, small-molecule microarray, 635/667 nm fluorescence (AID 1132). Conditions: FST binding, 635 nm fluorescence, higher = more signal.
Test [6] concerns the target Fibroblast growth factor 2 (Homo sapiens) (UniProt P09038). Put plainly: FGF2 binders on small-molecule microarrays, primary screen, biochemical, small-molecule microarray, 635/667 nm fluorescence (AID 1133). Conditions: small-molecule microarray binding, FGF2, fluorescence 635/667; higher = more signal.
Test [7] can be described thus: mitochondrial membrane potential change in A549 cells, profiling panel, cell-based, JC-1 fluorescence, basal, 24 h, 100 nL (AID 1138).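 Also: A549 lung adenocarcinoma cells under basal conditions with no added stimulus; test concentration not given here.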 Conditions: higher = more signal.
The next test deals with Lefty1. The experiment in a line: Lefty1 binders on small-molecule microarrays, primary screen, biochemical, small-molecule microarray, 635/667 nm fluorescence (AID 1139). Conditions: small-molecule microarray binding, fluorescence 635/667; higher = more signal.
In test [8] the test system is wheat germ agglutinin (Triticum aestivum), Alexa647-labelled. The experiment in a line: wheat germ agglutinin binders on compound microarrays, profiling panel, artefact control for SMM control-protein annotation, biochemical, small-molecule microarray, 635/667 nm fluorescence (AID 1140).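 Also: score merges 667 nm feature emission with signal to noise over triplicate slides.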 Conditions: WGA-A647 binding, 635 nm fluorescence, higher = more signal.
Test [9] addresses Luciferin 4-monooxygenase (Photinus pyralis) (UniProt P08659). Put plainly: firefly luciferase enzyme inhibitors, primary screen, biochemical, luminescence, purified enzyme, 2006 set (AID 1141).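 Also: cell-free assay with purified firefly luciferase at 100 ng per well in PBS; test concentration not given here.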 Conditions: SteadyGlo luminescence, 30 min, higher = more signal, called active from +8 up or from −8 down.
In test [10] the test system is Wnt5a (protein binding on small-molecule microarray). The experiment in a line: Wnt5a binders on small-molecule microarray, primary screen, biophysical, 635/667 nm fluorescence (AID 1142).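 Also: fluorescence read at 667 nm with signal to noise per printed feature.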 Conditions: 635 nm fluorescence, higher = more signal.
Test [11] in a line: cell viability in Huh7 cells, primary screen, cytotoxicity control for HCV replication inhibitor project, CellTiter-Glo luminescence, basal, 48 h (AID 1143).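 Also: Huh7 hepatoma cells carrying a hepatitis C replication reporter with no stimulus; test concentration not given here.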 Conditions: Huh7 HCV replicon, higher = more signal, called active from +8 up or from −8 down. A general note: ATP-based viability assays read luminescence as a measure of living cells.
The nature of test [12]: P. aeruginosa biofilm formation inhibitors, primary screen, PAO1 strain, BacTiter-Glo luminescence, LB-PBS (AID 1144). Conditions: 12 h, higher = more signal.
Test [13] is described as follows: CREB reporter modulators without forskolin, primary screen, cell-based, PC12, CRE-LacZ reporter, unstimulated (AID 1145). Conditions: no forskolin, luminescence, 4.5 h, higher = more signal, called active from +8 up or from −8 down.
Test [14] is described as follows: CREB reporter modulators under forskolin, primary screen, cell-based, PC12, CRE-LacZ reporter, forskolin-stimulated (AID 1146).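 Also: PC12 cells with 6xCRE LacZ reporter stimulated by forskolin 10 µM; beta-galactosidase reporter signal reflecting CREB driven transcription.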 Conditions: luminescence, 4.5 h, higher = more signal, called active from +8 up or from −8 down.
Test [15] addresses Streptavidin (Streptomyces avidinii) (UniProt P22629). Put plainly: streptavidin binders on small-molecule microarray, primary screen, artefact control for SMM compound annotation, biophysical, 635/667 nm fluorescence (AID 1147).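 Also: signal reflects streptavidin binding to arrayed compounds as a control protein.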 Conditions: streptavidin binding, higher = more signal.
The nature of test [16]: small-molecule binders of probe aInhba, primary screen, biochemical, small-molecule microarray, 635/667 nm fluorescence (AID 1148).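 Also: score merges 667nm spot fluorescence with signal-to-noise for antibody binding to printed compounds.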 Conditions: higher = more signal.
In test [17] the target is Torsin-1A (Homo sapiens) (UniProt O14656). The experiment in a line: torsin A binders from cell lysate, primary screen, small-molecule microarray, wild-type, 635/667 nm (AID 1149). Conditions: COS7 hTOR1A-WT lysate, 635 nm fluorescence, higher = more signal.
For test [18] the target is unchanged. Put plainly: small-molecule binders of mutant TOR1A in lysate, primary screen, cell lysate, small-molecule microarray, COS7 lysate, 635/667 nm fluorescence (AID 1150).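 Also: score pools 667 nm emission and signal to noise measuring lysate protein binding.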 Conditions: COS7 hTOR1A mutant lysate, 635 nm fluorescence, higher = more signal.
For test [19], the system named is Sonic hedgehog protein (Shh). Put plainly: small-molecule binders of Shh protein, primary screen, biochemical, small-molecule microarray, 635/667 nm fluorescence (AID 1151).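 Also: Shh protein binding to compounds spotted on small-molecule microarray slides; score combines spot fluorescence intensity with signal-to-noise across triplicate slides.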 Conditions: small-molecule microarray binding, 635 nm fluorescence; higher = more signal.

Calls of active or inactive are those of the source. Unless noted, no rule for the calls is given here.

Chain of Luciferin 4-monooxygenase (Photinus pyralis) (P08659 whole entry, looked up): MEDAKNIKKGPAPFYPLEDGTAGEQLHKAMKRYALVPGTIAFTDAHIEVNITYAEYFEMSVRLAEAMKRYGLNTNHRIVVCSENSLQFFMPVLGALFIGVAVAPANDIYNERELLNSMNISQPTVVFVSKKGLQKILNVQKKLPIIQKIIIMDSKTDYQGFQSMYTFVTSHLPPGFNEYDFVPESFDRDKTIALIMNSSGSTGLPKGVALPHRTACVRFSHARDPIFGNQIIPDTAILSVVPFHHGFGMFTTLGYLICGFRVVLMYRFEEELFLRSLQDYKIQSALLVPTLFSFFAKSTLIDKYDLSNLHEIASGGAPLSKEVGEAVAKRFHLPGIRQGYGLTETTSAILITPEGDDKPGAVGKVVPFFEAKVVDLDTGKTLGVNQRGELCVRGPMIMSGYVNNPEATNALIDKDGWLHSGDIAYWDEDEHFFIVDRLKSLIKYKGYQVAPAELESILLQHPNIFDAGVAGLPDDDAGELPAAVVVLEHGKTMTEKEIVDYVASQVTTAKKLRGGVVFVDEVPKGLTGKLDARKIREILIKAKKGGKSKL
Chain of Focal adhesion kinase 1 (Homo sapiens) (Q05397 whole entry, looked up): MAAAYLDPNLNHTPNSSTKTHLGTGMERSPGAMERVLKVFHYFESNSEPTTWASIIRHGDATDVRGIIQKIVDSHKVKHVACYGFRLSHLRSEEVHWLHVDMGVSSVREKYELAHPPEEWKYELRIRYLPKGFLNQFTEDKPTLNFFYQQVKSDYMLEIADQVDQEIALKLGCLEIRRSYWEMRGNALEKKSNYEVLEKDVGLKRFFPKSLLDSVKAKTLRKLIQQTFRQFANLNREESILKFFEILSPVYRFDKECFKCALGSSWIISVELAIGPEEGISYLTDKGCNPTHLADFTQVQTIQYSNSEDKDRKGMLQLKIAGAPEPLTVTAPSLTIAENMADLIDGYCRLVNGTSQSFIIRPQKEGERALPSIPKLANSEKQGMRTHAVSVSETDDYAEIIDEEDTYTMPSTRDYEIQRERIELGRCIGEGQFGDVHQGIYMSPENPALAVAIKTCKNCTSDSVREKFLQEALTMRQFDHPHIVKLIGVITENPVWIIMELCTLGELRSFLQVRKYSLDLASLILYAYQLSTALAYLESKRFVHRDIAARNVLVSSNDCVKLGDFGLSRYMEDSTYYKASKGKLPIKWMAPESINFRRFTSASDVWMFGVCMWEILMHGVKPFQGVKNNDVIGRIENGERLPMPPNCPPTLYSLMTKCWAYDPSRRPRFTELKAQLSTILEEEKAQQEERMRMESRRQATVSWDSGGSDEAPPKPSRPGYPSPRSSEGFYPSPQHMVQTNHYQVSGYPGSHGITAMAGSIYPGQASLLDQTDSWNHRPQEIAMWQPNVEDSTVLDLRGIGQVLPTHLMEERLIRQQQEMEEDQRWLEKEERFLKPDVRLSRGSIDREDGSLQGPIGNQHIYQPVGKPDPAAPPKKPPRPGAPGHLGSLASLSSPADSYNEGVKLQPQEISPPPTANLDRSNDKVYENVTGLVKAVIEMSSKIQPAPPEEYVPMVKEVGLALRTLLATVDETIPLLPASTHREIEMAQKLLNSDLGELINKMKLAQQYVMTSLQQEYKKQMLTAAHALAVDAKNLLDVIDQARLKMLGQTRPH
Chain of Fibroblast growth factor 2 (Homo sapiens) (P09038 whole entry, looked up): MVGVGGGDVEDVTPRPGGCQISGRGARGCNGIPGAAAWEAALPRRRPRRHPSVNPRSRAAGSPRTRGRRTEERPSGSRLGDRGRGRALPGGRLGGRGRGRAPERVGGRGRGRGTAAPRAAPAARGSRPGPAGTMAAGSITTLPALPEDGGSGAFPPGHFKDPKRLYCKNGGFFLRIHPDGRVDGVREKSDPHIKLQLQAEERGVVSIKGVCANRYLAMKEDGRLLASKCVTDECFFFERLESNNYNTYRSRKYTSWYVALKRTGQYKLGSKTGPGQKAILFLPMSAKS
Chain of Torsin-1A (Homo sapiens) (O14656 whole entry, looked up): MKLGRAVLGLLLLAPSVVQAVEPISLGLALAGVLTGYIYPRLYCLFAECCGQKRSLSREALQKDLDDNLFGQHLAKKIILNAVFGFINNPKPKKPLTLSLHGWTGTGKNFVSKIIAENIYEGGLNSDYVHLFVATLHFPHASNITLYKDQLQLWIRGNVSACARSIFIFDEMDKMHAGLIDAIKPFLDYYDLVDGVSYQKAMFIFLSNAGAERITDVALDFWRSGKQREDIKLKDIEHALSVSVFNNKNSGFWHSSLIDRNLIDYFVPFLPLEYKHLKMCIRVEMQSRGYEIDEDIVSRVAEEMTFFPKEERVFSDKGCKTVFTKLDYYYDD
Chain of Streptavidin (Streptomyces avidinii) (P22629 whole entry, looked up): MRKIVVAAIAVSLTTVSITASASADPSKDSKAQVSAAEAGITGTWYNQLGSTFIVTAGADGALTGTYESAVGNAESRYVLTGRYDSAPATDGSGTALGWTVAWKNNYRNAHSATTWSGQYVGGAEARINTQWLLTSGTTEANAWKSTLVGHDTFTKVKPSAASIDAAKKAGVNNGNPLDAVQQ
Chain of Follistatin (Homo sapiens) (P19883 whole entry, looked up): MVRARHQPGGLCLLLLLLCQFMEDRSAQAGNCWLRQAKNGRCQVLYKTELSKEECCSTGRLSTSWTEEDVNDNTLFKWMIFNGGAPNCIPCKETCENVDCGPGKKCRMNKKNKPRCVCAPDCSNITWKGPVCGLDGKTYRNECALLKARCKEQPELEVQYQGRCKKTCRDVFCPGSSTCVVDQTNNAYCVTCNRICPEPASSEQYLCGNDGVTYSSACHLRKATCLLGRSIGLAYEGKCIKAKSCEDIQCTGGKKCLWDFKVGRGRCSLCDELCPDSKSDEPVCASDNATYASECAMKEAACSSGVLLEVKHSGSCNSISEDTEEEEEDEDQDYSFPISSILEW

As to `O=C1OCC=C[C@H]2OC34C=CCN(CCN5CCOCC5)C(=O)[C@H]3N(CCCO)C(=O)[C@@H]4[C@@H]12` (stereo not given in full), the composite z-score is 0.314 in [1]; 0.323 in [2]; 0.574 in test [3]; 0.38 in test [4]; 0.216 in test [5]; -0.344 in test [6]. For the same molecule, the composite z-score was 0.606 in the test on Lefty1; 0.114 in test [8]; -0.418 in [10]; 0.212 in [15]; -0.128 in test [16]; 0.267 in the test with Torsin-1A (Homo sapiens) [17]. The composite z-score with Torsin-1A (Homo sapiens) [18] stood at 0.156; in test [19], 1. For the same molecule, the z-score in [7] is -0.798; in test [9] it was -0.206 (inactive); in test [11], -2.3 (inactive); in test [12] it was -0.0222 (inactive); in [13], 0.329 (inactive); in test [14], 1.5 (inactive).
For `O=C1NC(=O)C2C1C=CC(C(O)Cc1ccccc1)N2Nc1ccc(Cl)cc1Cl` (stereo not given), the composite z-score in test [1] is 0.432; in test [2], -0.364; in test [3], 0.247; in test [4], 0.773; in [5], 0.178; in [6], -0.644. Moreover, the composite z-score is -0.695 with Lefty1; 0.834 in test [8]; -0.209 in test [10]; 0.889 in test [15]; 0.0345 in test [16]; -0.0973 with Torsin-1A (Homo sapiens) [17]. The composite z-score with Torsin-1A (Homo sapiens) [18] was 1.12; in test [19] it was -0.546. Moreover, the z-score in test [7] was 2.92; in [9] it was 0.981 (inactive); in test [11] it was -0.0389 (inactive); in [12], -0.171 (inactive); in test [13] it was 0.44 (inactive); in test [14], 0.115 (inactive).
Take `COc1cc2c(cc1O)C(C1CC1)N(Cc1cc3c(cc1Br)OCO3)CC2` (stereo not given): the composite z-score in [1] is -1.4; in [2], -0.603; in test [3] it was -0.629; in test [4], -0.736; in [5], -0.774; in test [6] it was -0.746. Further, the composite z-score was -1.01 with Lefty1; -0.503 in test [8]; -0.481 in [10]; -0.735 in test [15]; -0.179 in test [16]; -0.151 with Torsin-1A (Homo sapiens) [17]. Also, the composite z-score in the test with Torsin-1A (Homo sapiens) [18] is -0.416; in test [19], -1.09. Besides, the z-score in [7] was -0.721; in test [9] it was -0.0849 (inactive); in test [11] it was -5.73 (inactive); in [12], -0.109 (inactive); in [13] it was 0.245 (inactive); in test [14], 4.34 (inactive).
Consider `C[N+](C)(C)CCCC[C@@H]1NC(=O)[C@@H]2C[C@H](C(=O)NCCCCCN)[C@H](c3cccc(OCCO)c3)N2C1=O`, for which the composite z-score in [1] stood at 0.758; in test [2] it was 0.935; in test [3], 0.103; in test [4] it was 0.978; in test [5], 0.597; in test [6], 0.175. For the same molecule, the composite z-score is 0.161 in the test on Lefty1; 1.07 in [8]; -0.0878 in [10]; 1.19 in test [15]; -0.117 in test [16]; 0.345 in the test with Torsin-1A (Homo sapiens) [17]. In addition, the composite z-score with Torsin-1A (Homo sapiens) [18] is -0.149; in test [19] it was -0.125. Moreover, the z-score is 0.809 in [7]; -1.25 (inactive) in test [9]; 0.288 (inactive) in [11]; -0.165 (inactive) in test [12]; 0.7 (inactive) in test [13]; 0.508 (inactive) in test [14].
For the molecule `C=CCNC(=O)[C@H]1[C@@H]2C(=O)O[C@@H](c3ccccc3)[C@@H](c3ccccc3)N2[C@@H](c2ccc(OCCO)cc2)[C@]12C(=O)N(C(=O)OCCOC)c1ccccc12`, the composite z-score in [1] is 2.75; in test [2], 1.25; in [3], 0.389; in [4] it was 0.962; in [5], 1.33; in test [6], 1.53. The composite z-score in the test on Lefty1 was found to be 0.807; in [8] it was 0.789; in test [10], 0.25; in test [15], 0.614; in test [16], 0.0925; with Torsin-1A (Homo sapiens) [17], 0.895. Besides, the values for the composite z-score (with Torsin-1A (Homo sapiens) [18]; in [19]) were 0.497 and 1.95, respectively. Also, the z-score in [7] was -0.134; in test [9] it was 0.122 (inactive); in [11], -2.05 (inactive); in test [12], -0.478 (inactive); in test [13], 0.802 (inactive); in test [14] it was 9.23 (active).

Source of the values: PubChem BioAssay.
